# Measured values taken from the supplement of paper PMC6331611.
# ± gives the standard deviation of the averaged measurements. The full ranking holds about 1,600 compounds; the median of “normalized intracellular growth (luminescence, IQM-normalized) in RAW264.7 macrophages” is about 1, and the lowest 2% start at about 0.43. Many of the other results were omitted from the sample, so the lowest values are more common in it than they were.
# System: Salmonella enterica serovar Typhimurium SL1344
# Assay: normalized intracellular growth (luminescence, IQM-normalized) in RAW264.7 macrophages (fraction of plate interquartile mean); higher = more bacterial growth (less inhibition)
# Conditions: 10 µM
SMILES,normalized intracellular growth (time point: T3 (3 h)),normalized intracellular growth (time point: Tfinal (~6 h))
CCCCC1=NC2(CCCC2)C(=O)N1Cc1ccc(-c2ccccc2-c2nnn[nH]2)cc1,1.06 ± 0.014,1.14 ± 0.22
Cc1ccc(S(=O)(=O)NCl)cc1,0.946 ± 0.021,0.902 ± 0.052
O=C1c2ccccc2C(=O)C1c1ccc(Br)cc1,1.08 ± 0.047,1.15 ± 0.21
CN1CCN(c2cc3c(cc2F)c(=O)c(C(=O)O)cn3-c2ccc(F)cc2)CC1,0.634 ± 0.14,0.982 ± 0.093
O=C([O-])[C@H]1/C(=C/CO)O[C@@H]2CC(=O)N21.[Li+],1.02 ± 0.099,0.812 ± 0.11
OC[C@H]1O[C@@H](O[C@@H]2[C@@H](CO)OC(O)(CO)[C@H]2O)[C@H](O)[C@@H](O)[C@H]1O (mixture of isomers),0.999 ± 0.021,0.958 ± 0.011
CCCCC(CC)COc1ccc(-c2nc(-c3ccc(OC)cc3)nc(-c3ccc(OCC(CC)CCCC)cc3O)n2)c(O)c1 (stereo not drawn),1.02 ± 0.065,1.1 ± 0.17
CCn1cc(C(=O)O)c(=O)c2cnc(N3CCNCC3)nc21,0.974 ± 0.034,0.533 ± 0.082
CCOc1nc2cccc(C(=O)O)c2n1Cc1ccc(-c2ccccc2-c2nnn[nH]2)cc1,0.992 ± 0.057,1.04 ± 0.034
CO/N=C(\C(=O)N[C@@H]1C(=O)N2C(C(=O)O)=C(CSc3nc(=O)c(O)nn3C)CS[C@H]12)c1csc(N)n1,0.891 ± 0.022,0.311 ± 0.035
OCc1cccnc1,1.056 ± 0.0048,0.97 ± 0.051
CCCCCN(C)CCC(O)(P(=O)(O)O)P(=O)(O)O,0.886 ± 0.014,0.0897 ± 0.012
Cc1nc(C)c(Cl)c(O)c1Cl,0.942 ± 0.035,1.16 ± 0.1
NC(=O)CCCCC1CCSS1 (stereo not drawn),0.996 ± 0.093,0.817 ± 0.12
OC[C@H]1O[C@@H](O[C@H]2[C@H](O)[C@@H](O)C(O)O[C@@H]2CO)[C@H](O)[C@@H](O)[C@H]1O (stereo partly drawn),1.05 ± 0.022,1.04 ± 0.026
CCOc1ccc(Cc2nccc3cc(OCC)c(OCC)cc23)cc1OCC,0.925 ± 0.09,0.43 ± 0.11
CCCCCNC(=N)N/N=C/c1c[nH]c2ccc(OC)cc12,1.05 ± 0.1,1.08 ± 0.037
CC(C)(C)CC(C)(C)c1cc(Cc2cc(C(C)(C)CC(C)(C)C)cc(-n3nc4ccccc4n3)c2O)c(O)c(-n2nc3ccccc3n2)c1,1.02 ± 0.096,1.19 ± 0.3
O=C1OC2(c3ccc(O)cc3Oc3cc(O)ccc32)c2ccccc21,1.02 ± 0.069,0.891 ± 0.079
C1CNCCN1,0.991 ± 0.091,0.655 ± 0.077
CCn1cc(C(=O)O)c(=O)c2ccc(C)nc21,0.994 ± 0.03,0.881 ± 0.37
OC[C@H]1O[C@H](O[C@H]2[C@H](O)[C@@H](O)C(O)O[C@@H]2CO)[C@H](O)[C@@H](O)[C@@H]1O (stereo partly drawn),0.919 ± 0.086,0.986 ± 0.012
OCc1ccccc1O,1.07 ± 0.017,1.01 ± 0.022
Cc1cc(O)cc(C)c1Cl,1.03 ± 0.075,1.11 ± 0.071
CCOC(=O)C1=C[C@@H](OC(CC)CC)[C@H](NC(C)=O)[C@@H](N)C1,1.01 ± 0.021,1.33 ± 0.15

SMILES,normalized intracellular growth (time point: T3 (3 h)),normalized intracellular growth (time point: Tfinal (~6 h))
NC(=O)c1ccc([N+](=O)[O-])cc1Cl,1.06 ± 0.052,1.18 ± 0.017
C[C@H]1O[C@@H](O[C@H]2[C@@H](O)C[C@H](O[C@H]3[C@@H](O)C[C@H](O[C@H]4CC[C@@]5(C)[C@H](CC[C@@H]6[C@@H]5CC[C@]5(C)[C@@H](C7=CC(=O)OC7)CC[C@]65O)C4)O[C@@H]3C)O[C@@H]2C)C[C@H](O)[C@@H]1O,1.03 ± 0.042,1.08 ± 0.087
Cc1ncc(CSSCc2cnc(C)c(O)c2CO)c(CO)c1O,0.943 ± 0.057,1.06 ± 0.015
CCN(CC)CCOc1ccc2c(c1)C(=O)c1cc(OCCN(CC)CC)ccc1-2,1 ± 0.035,1 ± 0.021
Cc1cc(C(C)(C)C)c(O)c(C(C)(C)C)c1,1.06 ± 0.046,0.834 ± 0.12
COc1c(N2CCNC(C)C2)c(F)cc2c(=O)c(C(=O)O)cn(C3CC3)c12 (stereo not drawn),1.02 ± 0.13,0.015 ± 0.0035
C[C@]12CCC(=O)C=C1CC[C@@H]1[C@@H]2[C@@H](O)C[C@@]2(C)[C@H]1CC[C@]2(O)C(=O)COP(=O)(O)O,0.9812 ± 0.0046,0.999 ± 0.047
OC[C@H]1O[C@H](O[C@]2(CCl)O[C@H](CCl)[C@@H](O)[C@@H]2O)[C@H](O)[C@@H](O)[C@H]1Cl,0.91 ± 0.095,0.0259 ± 0.0051
NC(=O)c1ccccc1O,1.04 ± 0.085,0.978 ± 0.036
C[C@H]1COc2c(C3(N)CC3)c(F)cc3c(=O)c(C(=O)O)cn1c23,1.36 ± 0.11,0.00812 ± 0.0004
CC(C(=O)O)c1ccc(CC2CCCC2=O)cc1 (stereo not drawn),1.05 ± 0.055,1.06 ± 0.064
CC1CCc2c(N3CCC(O)CC3)c(F)cc3c(=O)c(C(=O)O)cn1c23 (stereo not drawn),0.894 ± 0.051,0.0538 ± 0.029
Cc1cc(-c2ccc(/N=N/c3ccc4c(S(=O)(=O)O)cc(S(=O)(=O)O)c(N)c4c3O)c(C)c2)ccc1/N=N/c1ccc2c(S(=O)(=O)O)cc(S(=O)(=O)O)c(N)c2c1O,1.06 ± 0.038,1.36 ± 0.084
S=C=Nc1ccc(N=C=S)cc1,1.04 ± 0.035,1.01 ± 0.11
C[C@@H]1CC2C3C[C@H](F)C4=CC(=O)C=C[C@]4(C)[C@@]3(F)[C@@H](O)C[C@]2(C)[C@@]1(O)C(=O)COC(=O)C(C)(C)C (stereo partly drawn),0.961 ± 0.055,0.888 ± 0.12
CN1CC(=O)N2[C@H](c3ccc4c(c3)OCO4)c3[nH]c4ccccc4c3C[C@@H]2C1=O,1.06 ± 0.072,0.783 ± 0.27
NC(=O)C1(N2CCCCC2)CCN(CCCC(=O)c2ccc(F)cc2)CC1,0.984 ± 0.085,0.965 ± 0.16
O=C(CCCN1CCC(O)(c2ccc(Cl)cc2)CC1)c1ccc(F)cc1,0.957 ± 0.056,1 ± 0.085
CC(=O)OC1CC2CCC1(C)C2(C)C (stereo not drawn),1.011 ± 0.01,1.14 ± 0.018
CCn1cc(C(=O)O)c(=O)c2cc(F)c(N3CCNCC3)nc21,0.916 ± 0.07,0.245 ± 0.036
NC1CCN(c2c(F)cc3c(=O)c(C(=O)O)cn(C4CC4)c3c2Cl)C1 (stereo not drawn),1.49 ± 0.071,0.00632 ± 0.00035
Nc1nc(F)nc2c1ncn2[C@@H]1O[C@H](COP(=O)(O)O)[C@@H](O)[C@@H]1O,0.982 ± 0.061,1.16 ± 0.13
NC(=O)NS(=O)(=O)c1ccc(N)cc1,0.98 ± 0.031,0.881 ± 0.095
CCCCc1nc(Cl)c(CO)n1Cc1ccc(-c2ccccc2-c2nnn[nH]2)cc1,0.909 ± 0.056,0.215 ± 0.0058
C[C@]12C=CC(=O)C=C1CC[C@@H]1[C@@H]2[C@@H](O)C[C@@]2(C)[C@H]1CC[C@]2(O)C(=O)COC(=O)CCC(=O)O,1.02 ± 0.016,0.815 ± 0.11

SMILES,normalized intracellular growth (time point: T3 (3 h)),normalized intracellular growth (time point: Tfinal (~6 h))
CSCC[C@H](NC(=O)[C@H](Cc1c[nH]c2ccccc12)NC(=O)CCNC(=O)OC(C)(C)C)C(=O)N[C@@H](CC(=O)O)C(=O)N[C@@H](Cc1ccccc1)C(N)=O,1 ± 0.04,0.827 ± 0.23
N=c1ccn2c(n1)O[C@H]1[C@H](O)[C@@H](CO)O[C@H]12,1 ± 0.029,1.16 ± 0.016
C=CCCCCCCCCC(=O)[O-].C=CCCCCCCCCC(=O)[O-].[Zn+2],1 ± 0.048,0.832 ± 0.1
Cc1ccc2c(Br)cc(Br)c(OC(=O)c3ccccc3)c2n1,0.944 ± 0.025,1.01 ± 0.097
FC(F)(F)C(Cl)Br (stereo not drawn),1 ± 0.049,1.08 ± 0.18
CC(=O)NCCCCCC(=O)O,0.997 ± 0.019,1.02 ± 0.17
CC(=O)N(CC(O)CO)c1c(I)c(C(=O)NCCO)c(I)c(C(=O)NCC(O)CO)c1I (stereo not drawn),0.938 ± 0.063,1.17 ± 0.091
Cc1cc2nc3c(=O)[nH]c(=O)nc-3n(CC(O)C(O)C(O)COP(=O)(O)O)c2cc1C (stereo not drawn),0.886 ± 0.064,1.08 ± 0.19
CCn1cc(C(=O)O)c(=O)c2cc(F)c(N3CCN(C)CC3)cc21,1.11 ± 0.11,0.012 ± 0.0031
O=C(O)c1cc(O)c2c(c1)[C@H]([C@H]1c3cc(C(=O)O)cc(O)c3C(=O)c3c(O[C@@H]4O[C@H](CO)[C@@H](O)[C@H](O)[C@H]4O)cccc31)c1cccc(O[C@@H]3O[C@H](CO)[C@@H](O)[C@H](O)[C@H]3O)c1C2=O,0.957 ± 0.08,0.961 ± 0.026
C[C@]12C=CC(=O)C=C1CC[C@@H]1[C@@H]2[C@@H](O)C[C@@]2(C)[C@H]1CC[C@]2(O)C(=O)COP(=O)(O)O,0.954 ± 0.029,1.16 ± 0.24
CO/N=C(\C(=O)N[C@@H]1C(=O)N2C(C(=O)O)=C(CSc3nnnn3C)CS[C@H]12)c1csc(N)n1,0.987 ± 0.052,0.935 ± 0.032
COc1c(N2C[C@@H]3CCCN[C@@H]3C2)c(F)cc2c(=O)c(C(=O)O)cn(C3CC3)c12,1.41 ± 0.1,0.00827 ± 0.001
CCCCCCc1ccc(O)cc1O.Nc1c2ccccc2nc2ccccc12,0.891 ± 0.014,1.07 ± 0.012
Cl.N=C(N)NCCC[C@H](N)C(=O)O,1.05 ± 0.065,1.02 ± 0.092
CN(Cc1cnc2nc(N)nc(N)c2n1)c1ccc(C(=O)NC(CCC(=O)O)C(=O)O)cc1 (racemic),1.05 ± 0.046,0.825 ± 0.024
O=S(=O)(O)CCCS(=O)(=O)O,1.01 ± 0.095,0.9 ± 0.34
CCn1cc(C(=O)O)c(=O)c2cnc(N3CCCC3)nc21,0.929 ± 0.0075,1.04 ± 0.053
O=S(=O)(c1cccc2cnccc12)N1CCCNCC1,1.02 ± 0.035,1.13 ± 0.067
O=C1c2c(O)cc(CO)cc2C(OC2OC(CO)C(O)C(O)C2O)c2cccc(OC3OC(CO)C(O)C(O)C3O)c21 (stereo not drawn) [CASANTHRANOL [cascaroside A shown]],0.997 ± 0.016,0.857 ± 0.041
C[C@@H]1O[C@@H](OC[C@H]2O[C@@H](Oc3c(-c4ccc(OCCO)c(OCCO)c4)oc4cc(OCCO)cc(O)c4c3=O)[C@H](O)[C@@H](O)[C@@H]2O)[C@H](O)[C@H](O)[C@H]1O,0.951 ± 0.034,0.746 ± 0.24
COc1ccc(C[C@H](N)C(=O)N[C@H]2[C@@H](O)[C@H](n3cnc4c(N(C)C)ncnc43)O[C@@H]2CO)cc1,0.993 ± 0.058,1.05 ± 0.16
COc1ccc(CN(CCN(C)C)c2ncccn2)cc1,1.1 ± 0.06,1.1 ± 0.093
CO/N=C(\C(=O)N[C@@H]1C(=O)N2C(C(=O)O)=C(CSC(=O)c3ccco3)CS[C@H]12)c1csc(N)n1,1 ± 0.029,0.0233 ± 0.0029
